{"source": "PubChem BioAssay (NCATS)", "note": "Active and inactive are the calls of the source. The call rests on the fitted dose curve; in most records, active means well fitted curve in the direction sought with a large enough effect; inconclusive means small, poorly fitted or top-dose-only effect, or another doubt; inactive means no such curve, though single readings can be large or run the other way.", "data": [{"assay": "Cellular Toxicity (caspase-3) HUV-EC-C (AID 656);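 further: cells exposed to compound for 16 h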", "conditions": "HUV-EC-C cells, caspase-3 activation (apoptosis), vehicle = 0, 100 µM tamoxifen = 100%; series mostly up to 92.2 µM; caspase-3 activation: at the top concentration", "description": "NIH Chemical Genomics Center [NCGC]\nNIH Molecular Libraries Screening Centers Network [MLSCN]\nNational Institutes of Environmental Health Sciences [NIEHS]\nNational Toxicology Program [NTP]\nWe have developed a 1536-well cell-based assay for quantitative high throughput screening (qHTS) against a number of cell lines to determine in vitro caspase 3/7 of small molecules. This particular assay uses the HUV-EC-C cell line which is derived from normal human vascular endothelial cells.\nNCGC Assay Protocol Summary:\nThe Caspase-Glo 3/7 assay (Promega) is a homogeneous method to measure caspase-3 and caspase-7 activities in cultured cells. The quantitation of caspase 3/7 activity is based on the cleavage of a peptide-aminoluciferin substrate. After caspase cleaves the substrate the free aminoluciferin is liberated and serves as the substrate of luciferase, which generates the light. The luminescent signal is proportional to amount of caspase 3/7 activity present.\nUsing the Caspase-Glo 3/7 assay, the amount of caspase 3/7 activity was measured in the HUV-EC-C cell line with complete culture medium following compound treatment for 16 hours. The assay was performed in opaque white 1536-well plates. In the screen, tamoxifen and doxorubicin were used as positive controls. Library compounds were measured for their ability to cause the activation of caspase 3/7 in the cell line, as reflected by an increase in luminescence signal, in a concentration-dependent manner. Data were normalized to the controls for basal activity (DMSO only) and 100% stimulation (100 uM tamoxifen). AC50 values were determined from concentration-response data modeled with the standard Hill equation.\nqHTS protocol for caspase 3/7 assay in HUV-EC-C cell line\n[Step] [Parameter] [Value] [Description]\n1. Reagent; 5 uL; 1000 HUV-EC-C cells/well\n2. Time; 5 hr; 37 °C incubation\n4. Controls; 23 nL; Tamoxifen 0.23 uM to 100 uM & doxorubicin 7.0 pM to 100 uM\n5. Time; 16 hr; 37 °C incubation\n6. Reagent; 5 uL; Caspase-Glo 3/7 reagent\n7. Time; 20 min; Room Temperature\n8. Detection; Luminescence; Viewlux plate reader\nKeywords: caspase 3/7, apoptosis, HUV-EC-C cell line, luminescence, NTPHTS, NTPHTS_NCGC, NIEHS, EPA, DSSTox, MLSMR, MLSCN, NIH Roadmap, qHTS, NCGC", "values": [{"compound": "CCN(CC)CCO", "caspase-3 activation": "1.98% (inactive)"}, {"compound": "Nc1ccc(-c2ccc(N)cc2)cc1", "caspase-3 activation": "-1.52% (inactive)"}, {"compound": "Brc1ccc(Oc2ccc(Br)cc2Br)c(Br)c1", "caspase-3 activation": "1.27% (inactive)"}, {"compound": "CC(=O)[O-].CC(=O)[O-].CC(=O)[O-].[Cr+3]", "caspase-3 activation": "-3.08% (inactive)"}, {"compound": "OC[P+](CO)(CO)CO", "caspase-3 activation": "-0.333% (inactive)"}, {"compound": "CCOC(=O)CBr", "caspase-3 activation": "4.38% (inactive)"}, {"compound": "c1ccc(C2CO2)cc1", "note": "(stereo not given)", "caspase-3 activation": "0.736% (inactive)"}, {"compound": "ClCc1ccccc1", "caspase-3 activation": "-2.38% (inactive)"}, {"compound": "ClC(Cl)C(Cl)Cl", "caspase-3 activation": "-2.19% (inactive)"}, {"compound": "Cc1ccc([N+](=O)[O-])cc1", "caspase-3 activation": "7.61% (inactive)"}, {"compound": "O=Cc1ccc(Cl)cc1Cl", "caspase-3 activation": "4.73% (inactive)"}, {"compound": "ClCCCCl", "caspase-3 activation": "-0.859% (inactive)"}, {"compound": "N#CCCCCC#N", "caspase-3 activation": "-1.33% (inactive)"}, {"compound": "C=CC(=O)OCC(CC)CCCC", "note": "(stereo not given)", "caspase-3 activation": "-0.429% (inactive)"}, {"compound": "CC(C)(COCC1CO1)COCC1CO1", "note": "(stereo not given)", "caspase-3 activation": "4.01% (inactive)"}, {"compound": "CC1CC(=O)O1", "note": "(stereo not given)", "caspase-3 activation": "1.54% (inactive)"}, {"compound": "ClC(Br)Br", "caspase-3 activation": "-3.35% (inactive)"}, {"compound": "COC(=O)Nc1nc2ccccc2[nH]1", "caspase-3 activation": "-3.65% (inactive)"}, {"compound": "O=S(=O)(O)F", "caspase-3 activation": "-2.03% (inactive)"}, {"compound": "OCC(Cl)CCl", "note": "(stereo not given)", "caspase-3 activation": "3.82% (inactive)"}, {"compound": "C=CCBr", "caspase-3 activation": "-0.889% (inactive)"}, {"compound": "Cc1cnc[nH]1", "caspase-3 activation": "-0.0453% (inactive)"}, {"compound": "O=Cc1ccc2c(c1)OCO2", "caspase-3 activation": "-1.25% (inactive)"}, {"compound": "Nc1cc(Cl)cc(Cl)c1", "caspase-3 activation": "-0.895% (inactive)"}, {"compound": "CC(=O)NNc1ccccc1", "caspase-3 activation": "-7.59% (inactive)"}, {"compound": "O=[N+]([O-])c1cc(Cl)c(Cl)c(Cl)c1", "caspase-3 activation": "-1.06% (inactive)"}, {"compound": "CCOS(C)(=O)=O", "caspase-3 activation": "-7.55% (inactive)"}, {"compound": "BrCCc1ccccc1", "caspase-3 activation": "1.49% (inactive)"}, {"compound": "N#CCBr", "caspase-3 activation": "-1.03% (inactive)"}, {"compound": "Nc1ccc(Cc2ccc(N)c(Cl)c2)cc1Cl", "caspase-3 activation": "-5.52% (inactive)"}, {"compound": "Cc1cc(Cl)ccc1O", "caspase-3 activation": "1.52% (inactive)"}, {"compound": "Oc1cc(Cl)ccc1Cl", "caspase-3 activation": "1.43% (inactive)"}, {"compound": "O=C(O)CCl", "caspase-3 activation": "-3.58% (inactive)"}, {"compound": "ClC(Cl)c1ccccc1", "caspase-3 activation": "0.945% (inactive)"}, {"compound": "CCCCNC(=O)n1c(NC(=O)OC)nc2ccccc21", "caspase-3 activation": "-7.05% (inactive)"}, {"compound": "Cc1cc(-c2cc(C)c(N)c(C)c2)cc(C)c1N", "caspase-3 activation": "3.12% (inactive)"}, {"compound": "CC(Cl)(Cl)Cl", "caspase-3 activation": "-1.72% (inactive)"}, {"compound": "CC(C)OS(C)(=O)=O", "caspase-3 activation": "-1.19% (inactive)"}, {"compound": "O=c1ccc(=O)[nH][nH]1", "caspase-3 activation": "0.719% (inactive)"}, {"compound": "CN(C)C(=O)Cl", "caspase-3 activation": "0.861% (inactive)"}]}]}
